From PubChem BioAssay (NCI) come the findings set out here.

The panel holds about 79,000 compounds, 15% with a hit somewhere; the sample as a whole holds those more often. A number with no mark means an inactive call. Active and inactive are the calls of the source. No stated cut-off is given here; in the data, active means growth inhibition above about 70%; inactive means the rest.

Test [1] can be described thus: NCI Yeast Anticancer Drug Screen. Data for the rad50 strain (AID 155).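 Further: 0% = growth of vehicle-only cultures of the same strain.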 Conditions: S. cerevisiae rad50 strain growth inhibition; at 50.0 µM; hits give high values. The method in brief:
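Genetically altered yeast (DNA repair pathway); compound treatment; growth inhibition vs vehicle ctrl.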

The nature of test [2]: NCI Yeast Anticancer Drug Screen. Data for the mec2-1 strain (AID 157). To be noted: S. cerevisiae mec2-1 strain, at 50.0 µM, hits give high values. In short, it runs like this: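 Compounds were applied to mec2-1 yeast cells. Their growth was then compared with that of vehicle-treated cultures to give growth inhibition.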
Test [3] can be described thus: NCI Yeast Anticancer Drug Screen. Data for the sgs1 mgt1 strain (AID 161).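 Further: 0% = growth of cultures given vehicle only.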 To be noted: S. cerevisiae sgs1 mgt1 strain, at 50.0 µM, hits give high values. In short, it runs like this:
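Growth of a repair-deficient yeast mutant was monitored after compound treatment and expressed as inhibition relative to vehicle-treated cultures.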

Test [4] in a line: NCI Yeast Anticancer Drug Screen. Data for the cln2 rad14 strain (AID 165).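 Further: 0% = growth equal to vehicle treated cultures.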 Conditions: S. cerevisiae cln2 rad14 strain, at 50.0 µM, hits give high values. The method in brief: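 Strain: cln2 rad14 yeast, altered in cell cycle control and DNA damage repair. Read-out: growth inhibition vs vehicle.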
A short description of test [5]: NCI Yeast Anticancer Drug Screen. Data for the bub3 strain (AID 167). Conditions: S. cerevisiae bub3 mutant strain, at 50.0 µM, hits give high values. In short, it runs like this: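 Yeast carrying a defined mutation is treated with each compound, and growth is compared with that of vehicle-exposed cells to give inhibition.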
Test [6] in a line: NCI Yeast Anticancer Drug Screen. Data for the mlh1 rad18 strain (AID 175). Conditions: S. cerevisiae mlh1 rad18 strain growth inhibition; at 50.0 µM; hits give high values. In short, it runs like this:
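A repair-deficient yeast strain is exposed to test compound, and growth is scored relative to vehicle-treated controls.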

For the compound `CCc1cc2c(cc1C(=O)CCN1CCCC1)C(C)(C)CCC2(C)C`, the growth inhibition in test [1] is 99.5% (active); in test [2] it was 99.7% (active); in test [3] it was 98.5% (active); in test [4] it was 99.5% (active); in test [5], 99.5% (active); in test [6], 99.8% (active).
On to `CC(C)CNC(=S)N/N=C/C=C/c1ccc(C(C)C)cc1`, for which the growth inhibition in test [1] was -18.2%; in test [2] it was -12.7%; in test [3], 20.3%; in test [4], -16.1%; in test [5], 53.9%; in test [6], 0.35%.
As for `Cn1nc(-c2cccc(-c3nn(C)c(=NCCO)s3)n2)sc1=NCCO`, the growth inhibition was -29.8% in test [1]; -25.4% in test [2]; -51% in test [3]; -6.7% in test [4]; -28.1% in test [5]; -40.6% in test [6].
With `CC(Sc1nc2ccccc2c(=O)[nH]1)c1ccccc1` (stereo not given), the growth inhibition in test [1] was 3.1%; in test [2], -1.85%; in test [3] it was 3.3%; in test [4], -21.8%; in test [5] it was 7.3%; in test [6] it was -6.7%.
For the compound `O/N=C/c1ccccc1O`, the growth inhibition in test [1] was 14.9%; in test [2], -19.1%; in test [3], -0.3%; in test [4], 9.65%; in test [5], -7.85%; in test [6], 10.2%.
For `CCC(CC)C(=O)OCCOCCOC`, the growth inhibition is 30.2% in test [1]; 11.8% in test [2]; 14.9% in test [3]; 7.9% in test [4]; 23.6% in test [5]; 36.9% in test [6].
`O=C(OCOC(=O)N1CCOCC1)N1CCOCC1`: the growth inhibition in test [1] is 2.3%; in test [2], -7.25%; in test [3], 1%; in test [4], 17.6%; in test [5], -1.9%; in test [6], -5.2%.
Turning to `COc1cccc2c(=O)c3c(oc12)CCC(C)C3` (stereo not given), the growth inhibition was -10.6% in test [1]; 4.35% in test [2]; 5.85% in test [3]; -35.7% in test [4]; -14.8% in test [5]; -9.4% in test [6].
Take `CC(C)NC(=O)c1ccccc1S(=O)c1ccccc1C(=O)NC(C)C`: the growth inhibition in test [1] was -16.4%; in test [2], 3.45%; in test [3], 8.15%; in test [4], 11.3%; in test [5] it was 5.05%; in test [6], 7.25%.
As to `ON1c2ccc3ccccc3c2C=CC1(c1ccccc1)c1ccccc1`, the growth inhibition in test [1] was -12.7%; in test [2], -2.75%; in test [3], -12.6%; in test [4], 23.2%; in test [5], 16.5%; in test [6], 10.9%.
`COC(=O)CCCCCCCCCCCCC1C=CCC1` (stereo not given): the growth inhibition in test [1] is 8.9%; in test [2] it was -31.1%; in test [3], 11.4%; in test [4] it was 9.25%; in test [5], -5.85%; in test [6], 4.25%.
With `CN1C(CC(=O)c2ccccc2)CCCC1CC(O)c1ccccc1` (stereo not given), the growth inhibition in test [1] was 13.9%; in test [2] it was 2.25%; in test [3], 25.4%; in test [4], 40.4%; in test [5] it was -2.4%; in test [6] it was 36.1%.
In the case of `Cc1cc2oc(=O)[nH]c(=S)c2c(C)c1C`, the growth inhibition in test [1] is -47.7%; in test [2], -19.2%; in test [3], -35.2%; in test [4] it was 2.45%; in test [5], -59.5%; in test [6], -36.6%.
`CN(Cc1nc2c(N)nc(N)nc2nc1N)c1ccc(C(=O)NC(CCC(=O)O)C(=O)O)cc1` (stereo not given): the growth inhibition in test [1] was 7.65%; in test [2], 42.2%; in test [3], 22.3%; in test [4], -7.4%; in test [5] it was -1.95%; in test [6], -26.1%.
Turning to `CC12CCC(=O)C=C1CCC1C2C(O)CC2(C)C1CCC2(O)C(=O)COC(=O)C1C2C=CC(C2)C1C(=O)O` (stereo not given), the growth inhibition in test [1] is 24.1%; in test [2], 9.45%; in test [3] it was 25%; in test [4], 12.1%; in test [5] it was -6.85%; in test [6], 25.1%.
Regarding `COc1cc(C2=N/C(=C\c3cc(Br)cc(Br)c3O)C(=O)O2)cc(OC)c1OC`, the growth inhibition in test [1] is 83.2% (active); in test [2] it was 94.5% (active); in test [3] it was 88.2% (active); in test [4], 98.7% (active); in test [5], 98.5% (active); in test [6], 92.3% (active).
With `C=COS(=O)O`, the growth inhibition in test [1] was -0.65%; in test [2], -3.45%; in test [3], -4.85%; in test [4], -6.7%; in test [5], 12.3%; in test [6] it was -0.15%.
For the compound `O=c1oc(-c2ccccc2)c(-c2ccccc2)o1`, the growth inhibition in test [1] was 43%; in test [2], 22.8%; in test [3] it was 21.9%; in test [4], -46.8%; in test [5], 45.6%; in test [6], 46.4%.
With `CCC(O)(c1ccc(OC)cc1)C(c1ccccc1)c1ccccn1` (stereo not given), the growth inhibition is -1.3% in test [1]; -8.8% in test [2]; 6.5% in test [3]; -16.5% in test [4]; 2.8% in test [5]; -0.65% in test [6].
On to `CC(C(=O)O)C(C)C(=O)Nc1ccccc1` (stereo not given), for which the growth inhibition is 33.9% in test [1]; 6.15% in test [2]; 11.1% in test [3]; 24.4% in test [4]; 1.5% in test [5]; 28.4% in test [6].
